PubChem BioAssay (NCATS)
Several values for one entry are separate records, joined by “and”; a condition that tells them apart may be missing. Equal entries are not always repeated. Results filed as inconclusive are left out. A call without a number means that no potency is given here. More than one record can exist for a structure, and the calls need not agree. Activity calls are given as the source filed them. Unless noted, calls come from the whole dose curve; as a rule, active = well fitted curve in the direction sought with a large enough effect; inconclusive = small, poorly fitted or top-dose-only effect, or another doubt; inactive = no such curve, though single readings can be large; an effect the other way counts as inactive or inconclusive.

Columns and labels:
[1] = target: Cytochrome P450 1A2 (Homo sapiens) (UniProt P05177); experiment: p450-cyp1a2 (AID 410; calls by dose curve; note: potency is the fitted concentration of half-maximal effect); settings: recombinant CYP1A2, luciferin-ME demethylation, luminescence; series mostly up to 57 µM
Procedure, shortened: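 Read-out is luminescence from luciferin produced by CYP1A2 demethylation of Luciferin-ME (100uM, at Km). Detection reagent stopped the 60 min NADPH-dependent reaction; signals were normalized to 57 uM furafylline.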

[2] = target: Glucocorticoid receptor (Homo sapiens) (UniProt P04150); experiment: GR-GFP Redistribution (AID 450;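 active = compounds whose dose series gives a full or clear partial fitted curve of increased nuclear translocation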; note: potency is the fitted concentration of half-maximal effect); settings: U2OS GR-GFP nuclear translocation, laser cytometry, 2 h
[3] = target: Glucocorticoid receptor (Homo sapiens) (UniProt P04150); experiment: GR-EFC Redistribution (AID 451; calls by dose curve; note: potency is the fitted concentration of half-maximal effect); settings: CHO-K1 GR-EFC translocation, beta-gal luminescence, 2 h
Procedure, shortened: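 CHO-K1 cells expressing nuclear EA and GR-ED fragments of b-gal; compounds titrated up to 46 uM final, 2 h at 37 C. GR nuclear translocation read as complemented b-gal luminescence after 1 h RT detection.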

[4] = target: Mitogen-activated protein kinase 10 (Mus musculus) (UniProt Q61831); experiment: JNK3 AlphaScreen Assay (AID 530; active = well fitted curve in either direction with a large enough effect, not every such curve was filed as active;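 note: kinase came from lysate of stimulated human HepG2 cells; signal reports phosphorylation of biotinylated GST-cJun 1-79 at Ser73 with 10 µM ATP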); settings: JNK3 lysate, c-Jun phosphorylation; series mostly up to 57.1 µM
Procedure, shortened: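 HepG2 lysate (IL-1b/TNFa pre-activated) + biotin-GST-cJun 1-79 + anti-pSer73 cJun; cpd titration, 15 min RT; ATP 10 uM start; Tris pH 7.6, MgCl2, DTT, vanadate; beads in EDTA buffer; AlphaScreen.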

[5] = target: 3',5'-cyclic-AMP phosphodiesterase 4B (Homo sapiens) (UniProt Q07343); experiment: qHTS Assay for Inhibitors of PDE-IV (AID 607; active = well fitted activation curve with a large enough effect in the main read-out, with a control signal flat, not every such curve was filed as active); settings: HEK293 ACTOne CNG channel cells, membrane potential fluorescence; series mostly up to 22.9 µM
Procedure, shortened: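 Live HEK293 cells with a modified cyclic nucleotide-gated (CNG) channel report intracellular cAMP via membrane-potential dye fluorescence (ex 535/em 590 nm). Endogenous PDE-IV was targeted. Compounds were tested at up to 22.9 uM final; RO 20-1724 100 uM served as control.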

[6] = qHTS Assay for Lipid Storage Modulators (AID 1519; calls by dose curve); settings: Drosophila S3 cells, BODIPY lipid droplet/cell ratio, laser cytometry, cells loaded with oleic acid; for activity change, negative = inhibition: at 57.5 µM (top of the series)
Procedure, shortened: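 Cells seeded at 5,000 per well were treated with compounds over a concentration series and loaded with oleic acid (400 uM, as added). Lipid droplet fluorescence (488 nm excitation, 500-530 nm channel) was read by laser-scanning cytometry and normalized to 20 uM Triacsin C.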

[7] = target: Ubiquitin carboxyl-terminal hydrolase 1 (Homo sapiens) (UniProt O94782); experiment: Inhibitors of USP1/UAF1: Pilot qHTS (AID 504865); settings: purified USP1/UAF1, Ub-rhodamine cleavage fluorescence; series mostly up to 114 µM;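 note: rhodamine fluorescence freed from ubiquitin-rhodamine substrate followed over time; top concentration of the series differs between compounds; nearly all actives have a fitted effect of over 35% in size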
Procedure, shortened: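 1nM USP1/UAF1 + cpd, 15 min RT; start w/ Ub-Rho 150nM final; kinetic FL 480/540 nm, 6 reads q60 s. Buffer 50mM HEPES pH 7.8, 0.5mM EDTA, 1mM TCEP, 0.01% Tween-20, 0.1 mg/ml BSA.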

[8] = target: DNA dC->dU-editing enzyme APOBEC-3G (Homo sapiens) (UniProt Q9HC16); experiment: qHTS for inhibitors of Vif-A3G interactions: Validation (AID 588379); settings: Vif-A3G protein interaction assay; series mostly up to 46.1 µM
Procedure, shortened: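 Yellow fluorescence (Ex 488, Em 500-530) of Vif-coexpressing HeLa A3G-eYFP cells, scanned by Acumen cytometer, reports blocked A3G degradation. Cells plated at 700/well overnight at 37 deg C before compound addition, then a further overnight compound incubation at 37 deg C.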

[9] = system: Zika virus NS2B-NS3 protease; experiment: Primary screen GU AMC qHTS for Zika virus inhibitors (AID 1347154); settings: Zika NS2B-NS3 unlinked protease, AMC fluorogenic substrate; series mostly up to 54.1 µM; note: nearly all actives have a fitted effect of over 70% in size
Procedure, shortened: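 Unlinked Zika NS2B hydrophilic domain–NS3 protease complex at 25 nM in 10 mM Tris-HCl pH 8.0, 0.01% Tween 20, with an AMC peptide substrate. Fluorescence change (340/450 nm) over 15 min at room temperature, normalized to controls, fitted to 4-parameter Hill.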

[10] = Primary qHTS for small molecule stabilizers of the endoplasmic reticulum resident proteome: Secreted ER Calcium Modulated Protein (SERCaMP) assay (AID 1508630); settings: SH-SY5Y GLuc-SERCaMP (Gaussia luciferase released on ER calcium loss) secretion, thapsigargin, luminescence; series mostly up to 38.4 µM
Procedure, shortened: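 The SH-SY5Y reporter protocol was run at 3 concentrations up to 38.3 uM (primary) or 11 concentrations (follow-up): 16 h compound, 100 nM thapsigargin for 4 h, then extracellular luciferase luminescence.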

[11] = AP1 Signaling Pathway (AID 357; active = well fitted curve in either direction with a large enough effect, not every such curve was filed as active;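 note: ME-180 reporter cells stimulated with EGF at its EC50 level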); settings: ME-180 AP-1-bla reporter, EGF-induced, beta-lactamase ratio, 5 h; at 38 µM (top of the series)
Procedure, shortened: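 In this screen, ME-180 cells in Opti-MEM with 0.5% dialyzed FBS received EC50 EGF and compound titrations for 5 h. AP-1 reporter beta-lactamase was detected via CCF4 ratio, giving AC50 for positive and negative modulators.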

[12] = NFAT Signaling Pathway (AID 444; active = well fitted curve in either direction with a large enough effect, not every such curve was filed as active;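 note: carbachol stimulus at about its EC50 of 1 µM final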); settings: Jurkat NFAT-bla M1, carbachol, beta-lactamase ratio, 5 h; at 38 µM (top of the series)
Procedure, shortened: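 Jurkat cells with NFAT-driven β-lactamase reporter and co-expressed M1 receptor, stimulated with carbachol (final 1 uM, ~EC50), compound titration, 5 h at 37 °C. CCF4 loaded 1 h at RT; 460/530 nm ratio gave %activity and AC50.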

[13] = Stat Signaling Pathway (AID 446; active = well fitted curve in either direction with a large enough effect, not every such curve was filed as active;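 note: ME-180 cervical cancer cells given 40 pM IL-6 alongside compound; SIE-controlled beta-lactamase reporter measured as 460/530 nm FRET emission ratio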); settings: ME-180 (cervical carcinoma) SIE beta-lactamase reporter, IL-6 stimulated, 5 h; at 38 µM (top of the series)
Procedure, shortened: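 Overnight-plated ME-180 cells bearing a STAT Inducible Element beta-lactamase reporter; 5 h co-exposure to compound and 40 pM IL-6; values normalized to 300 pM IL-6 and 125 nM JAK inhibitor controls.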

[14] = target: Guanine nucleotide-binding protein G(i) subunit alpha-1 (Homo sapiens) (UniProt P63096); experiment: qHTS Assay for Inhibitors of RGS12 GoLoco Motif Activity (Green Fluorophore) (AID 879); settings: Galphai1/FITC-RGS12 GoLoco peptide, fluorescence polarization; series mostly up to 57.1 µM;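 note: negative values mean loss of peptide binding seen as reduced polarization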
Procedure, shortened: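 A drop in FITC polarization marked displacement of the FITC-tagged RGS12 GoLoco peptide (10 nM) from Gαi1 (50 nM). Compounds were incubated 10 min at room temperature in Tris pH 7.5 buffer containing 150 mM NaCl, 0.1 mM GDP and 0.05% NP40; unlabeled peptide titration served as control.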

[15] = target: Pyruvate kinase (Leishmania mexicana) (UniProt Q27686); experiment: qHTS Validation Assay for Inhibitors of Leishmania Mexicana Pyruvate Kinase (AID 945); settings: purified L. mexicana pyruvate kinase, enzyme activity, E451W mutant enzyme; series mostly up to 57.5 µM
Procedure, shortened: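 The enzyme is a highly purified E451W mutant of LmPYK used at 0.2 nM. It converts 0.5 mM PEP and 0.1 mM ADP over 1 h at room temperature; product ATP is quantified by luciferase luminescence relative to DMSO controls.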

[16] = target: Pyruvate kinase PKM (Homo sapiens) (UniProt P14618); experiment: qHTS Assay for Activators of Human Muscle Pyruvate Kinase (AID 954; active = well fitted curve in the direction sought with a large enough effect, not every such curve was filed as active); settings: purified human muscle pyruvate kinase, luciferase-coupled luminescence, 1 h; series mostly up to 57.5 µM
Procedure, shortened: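 Screening used highly purified human pyruvate kinase M2 under submaximal activity, with PEP at its Km and ADP below Km. After an hour at room temperature, ATP was read by luciferase luminescence.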

[17] = target: Alpha-galactosidase A (Homo sapiens) (UniProt P06280); experiment: Counterscreen for Glucocerebrosidase Inhibitors: qHTS Assay for Human alpha-Galactosidase at pH 4.5 (AID 992); settings: purified enzyme, fluorogenic substrate; series mostly up to 76.9 µM
Procedure, shortened: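 Each compound is preincubated briefly with 2 nM enzyme before substrate addition (80 uM); plates then sit 20 min at ambient temperature, are quenched with 1M NaOH/1M glycine, and read fluorometrically.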

[18] = target: alpha-glucosidase (Oryza sativa, rice) (UniProt Q653V4); experiment: Counterscreen for Glucocerebrosidase Inhibitors: qHTS Assay for Rice alpha-Glucosidase at pH 5.0 (AID 997); settings: rice alpha-glucosidase enzyme activity; series mostly up to 76.9 µM
Procedure, shortened: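 Endpoint fluorogenic assay at pH 5.0: compounds (0.7 nM to 77 uM) titrated against 4 nM rice enzyme and 400 uM 4-MU-alpha-glucoside for 20 min at room temperature; NaOH/glycine stop, read ex 365/em 440 nm, Hill-fitted AC50.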

[19] = measured here: cell count channel max response
[20] = measured here: lipid channel max response

DNA dC->dU-editing enzyme APOBEC-3G (Homo sapiens), sequence (Q9HC16 whole entry, looked up): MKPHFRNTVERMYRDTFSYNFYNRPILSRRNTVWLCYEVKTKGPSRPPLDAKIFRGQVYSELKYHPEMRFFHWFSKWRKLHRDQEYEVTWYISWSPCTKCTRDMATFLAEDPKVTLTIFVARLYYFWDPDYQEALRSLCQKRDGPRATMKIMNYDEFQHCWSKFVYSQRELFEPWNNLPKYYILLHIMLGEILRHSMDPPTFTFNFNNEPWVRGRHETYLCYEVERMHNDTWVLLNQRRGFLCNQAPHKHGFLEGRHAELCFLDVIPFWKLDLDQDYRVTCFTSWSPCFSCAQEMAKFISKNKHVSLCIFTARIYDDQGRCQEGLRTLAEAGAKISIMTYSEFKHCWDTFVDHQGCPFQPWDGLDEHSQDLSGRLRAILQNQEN
Cytochrome P450 1A2 (Homo sapiens), sequence (P05177 whole entry, looked up): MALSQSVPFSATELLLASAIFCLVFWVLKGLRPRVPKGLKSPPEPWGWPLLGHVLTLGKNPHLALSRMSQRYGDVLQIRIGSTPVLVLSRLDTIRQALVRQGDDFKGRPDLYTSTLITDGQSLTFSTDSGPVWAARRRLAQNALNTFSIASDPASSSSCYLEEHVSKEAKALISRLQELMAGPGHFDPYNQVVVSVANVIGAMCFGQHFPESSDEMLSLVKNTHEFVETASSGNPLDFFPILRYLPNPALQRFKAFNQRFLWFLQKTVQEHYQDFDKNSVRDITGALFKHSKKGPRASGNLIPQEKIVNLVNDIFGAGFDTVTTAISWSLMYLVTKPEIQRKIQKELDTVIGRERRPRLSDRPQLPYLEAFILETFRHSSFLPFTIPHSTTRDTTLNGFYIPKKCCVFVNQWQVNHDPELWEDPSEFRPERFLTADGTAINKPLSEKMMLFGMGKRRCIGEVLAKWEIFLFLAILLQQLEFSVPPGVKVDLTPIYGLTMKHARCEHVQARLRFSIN
Ubiquitin carboxyl-terminal hydrolase 1 (Homo sapiens), sequence (O94782 whole entry, looked up): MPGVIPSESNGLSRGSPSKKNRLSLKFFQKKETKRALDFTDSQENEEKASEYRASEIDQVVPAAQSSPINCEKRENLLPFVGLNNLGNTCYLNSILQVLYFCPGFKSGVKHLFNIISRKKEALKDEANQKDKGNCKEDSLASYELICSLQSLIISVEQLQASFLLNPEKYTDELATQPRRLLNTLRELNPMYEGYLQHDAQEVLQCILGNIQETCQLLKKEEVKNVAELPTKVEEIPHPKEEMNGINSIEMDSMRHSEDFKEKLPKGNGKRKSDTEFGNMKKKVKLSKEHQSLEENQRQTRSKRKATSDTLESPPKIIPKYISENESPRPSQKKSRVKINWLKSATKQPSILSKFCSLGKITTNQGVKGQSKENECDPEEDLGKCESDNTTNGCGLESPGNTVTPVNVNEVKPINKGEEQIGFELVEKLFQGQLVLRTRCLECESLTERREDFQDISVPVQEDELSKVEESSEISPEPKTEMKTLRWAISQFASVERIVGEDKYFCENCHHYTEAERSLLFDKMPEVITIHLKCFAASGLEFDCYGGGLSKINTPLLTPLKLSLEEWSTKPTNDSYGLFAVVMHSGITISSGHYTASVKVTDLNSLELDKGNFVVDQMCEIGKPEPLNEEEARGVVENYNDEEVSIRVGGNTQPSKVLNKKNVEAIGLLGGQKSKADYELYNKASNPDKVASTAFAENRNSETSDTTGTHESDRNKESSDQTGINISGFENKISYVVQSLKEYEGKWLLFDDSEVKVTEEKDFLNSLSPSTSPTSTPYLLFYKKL
Glucocorticoid receptor (Homo sapiens), sequence (P04150 whole entry, looked up, the tested form may be a part): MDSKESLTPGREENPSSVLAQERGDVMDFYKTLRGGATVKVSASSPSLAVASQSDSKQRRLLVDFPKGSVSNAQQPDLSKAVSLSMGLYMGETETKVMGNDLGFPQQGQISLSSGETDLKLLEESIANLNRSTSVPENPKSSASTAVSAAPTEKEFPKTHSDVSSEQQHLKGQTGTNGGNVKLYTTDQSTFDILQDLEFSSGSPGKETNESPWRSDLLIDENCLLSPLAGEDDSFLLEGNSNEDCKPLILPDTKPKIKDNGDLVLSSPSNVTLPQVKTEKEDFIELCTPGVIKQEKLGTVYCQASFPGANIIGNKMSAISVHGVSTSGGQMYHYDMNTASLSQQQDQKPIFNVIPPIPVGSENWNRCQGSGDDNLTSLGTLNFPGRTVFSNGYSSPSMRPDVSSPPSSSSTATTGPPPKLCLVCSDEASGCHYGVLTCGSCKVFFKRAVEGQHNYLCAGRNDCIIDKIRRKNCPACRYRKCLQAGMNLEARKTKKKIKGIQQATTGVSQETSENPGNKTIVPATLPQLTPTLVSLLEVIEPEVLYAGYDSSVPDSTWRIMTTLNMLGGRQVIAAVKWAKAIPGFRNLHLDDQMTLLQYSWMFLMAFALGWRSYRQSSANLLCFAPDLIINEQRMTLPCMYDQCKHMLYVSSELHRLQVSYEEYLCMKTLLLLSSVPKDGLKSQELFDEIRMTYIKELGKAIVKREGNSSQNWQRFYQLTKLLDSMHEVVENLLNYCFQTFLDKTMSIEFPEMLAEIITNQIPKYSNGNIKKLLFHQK
3',5'-cyclic-AMP phosphodiesterase 4B (Homo sapiens), sequence (Q07343 whole entry, looked up): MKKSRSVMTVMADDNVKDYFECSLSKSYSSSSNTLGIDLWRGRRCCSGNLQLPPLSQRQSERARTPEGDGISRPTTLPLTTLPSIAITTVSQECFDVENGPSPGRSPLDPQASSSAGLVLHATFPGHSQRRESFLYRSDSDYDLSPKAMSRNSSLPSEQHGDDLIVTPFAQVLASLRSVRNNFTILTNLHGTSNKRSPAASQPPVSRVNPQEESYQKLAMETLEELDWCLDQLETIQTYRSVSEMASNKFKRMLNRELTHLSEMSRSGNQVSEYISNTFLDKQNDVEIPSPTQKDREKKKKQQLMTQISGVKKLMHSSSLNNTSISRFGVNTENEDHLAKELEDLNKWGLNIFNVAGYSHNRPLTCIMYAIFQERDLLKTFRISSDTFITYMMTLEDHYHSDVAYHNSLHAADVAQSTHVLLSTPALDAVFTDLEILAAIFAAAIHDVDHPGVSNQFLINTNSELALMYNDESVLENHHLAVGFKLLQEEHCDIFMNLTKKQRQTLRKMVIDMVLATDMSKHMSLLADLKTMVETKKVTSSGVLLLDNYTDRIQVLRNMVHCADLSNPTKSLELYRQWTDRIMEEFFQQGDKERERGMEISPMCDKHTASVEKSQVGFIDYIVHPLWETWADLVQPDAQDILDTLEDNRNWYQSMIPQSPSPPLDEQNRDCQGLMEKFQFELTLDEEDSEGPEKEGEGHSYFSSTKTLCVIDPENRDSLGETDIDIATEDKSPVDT
Pyruvate kinase (Leishmania mexicana), sequence (Q27686 2-499 E452W): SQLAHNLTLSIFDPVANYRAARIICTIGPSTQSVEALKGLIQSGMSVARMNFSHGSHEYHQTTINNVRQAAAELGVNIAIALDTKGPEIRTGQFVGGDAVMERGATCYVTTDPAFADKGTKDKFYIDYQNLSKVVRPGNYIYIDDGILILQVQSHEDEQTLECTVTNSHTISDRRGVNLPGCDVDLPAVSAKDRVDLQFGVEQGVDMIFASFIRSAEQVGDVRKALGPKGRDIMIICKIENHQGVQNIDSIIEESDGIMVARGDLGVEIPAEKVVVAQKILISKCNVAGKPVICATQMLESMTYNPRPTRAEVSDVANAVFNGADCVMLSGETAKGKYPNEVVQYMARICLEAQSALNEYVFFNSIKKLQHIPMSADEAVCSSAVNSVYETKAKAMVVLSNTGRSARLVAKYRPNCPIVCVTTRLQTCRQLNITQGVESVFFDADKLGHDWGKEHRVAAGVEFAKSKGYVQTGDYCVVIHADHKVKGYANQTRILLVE
Guanine nucleotide-binding protein G(i) subunit alpha-1 (Homo sapiens), sequence (P63096 whole entry, looked up): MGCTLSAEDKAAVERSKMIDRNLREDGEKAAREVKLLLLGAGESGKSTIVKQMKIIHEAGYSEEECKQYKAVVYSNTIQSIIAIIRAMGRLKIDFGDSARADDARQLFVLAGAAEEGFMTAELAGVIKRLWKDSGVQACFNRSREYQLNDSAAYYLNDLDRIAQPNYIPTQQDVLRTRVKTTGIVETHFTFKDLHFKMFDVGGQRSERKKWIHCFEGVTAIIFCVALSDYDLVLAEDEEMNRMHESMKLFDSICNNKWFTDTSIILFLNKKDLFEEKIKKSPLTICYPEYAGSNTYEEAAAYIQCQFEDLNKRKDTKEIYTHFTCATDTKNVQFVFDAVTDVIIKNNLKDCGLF
Pyruvate kinase PKM (Homo sapiens), sequence (P14618 whole entry, looked up): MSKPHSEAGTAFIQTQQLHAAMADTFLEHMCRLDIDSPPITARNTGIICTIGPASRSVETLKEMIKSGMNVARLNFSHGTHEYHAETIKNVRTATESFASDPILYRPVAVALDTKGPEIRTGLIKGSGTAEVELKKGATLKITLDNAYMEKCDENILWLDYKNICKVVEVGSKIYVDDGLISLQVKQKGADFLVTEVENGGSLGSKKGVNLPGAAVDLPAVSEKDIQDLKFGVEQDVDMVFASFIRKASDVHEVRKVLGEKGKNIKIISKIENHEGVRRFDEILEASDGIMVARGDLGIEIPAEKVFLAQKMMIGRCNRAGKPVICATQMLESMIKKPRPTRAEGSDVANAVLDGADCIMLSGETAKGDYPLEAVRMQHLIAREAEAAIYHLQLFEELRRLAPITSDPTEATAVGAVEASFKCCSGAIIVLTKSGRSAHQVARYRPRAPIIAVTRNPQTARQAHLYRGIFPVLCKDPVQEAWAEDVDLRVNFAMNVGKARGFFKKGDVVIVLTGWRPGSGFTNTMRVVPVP
Alpha-galactosidase A (Homo sapiens), sequence (P06280 whole entry, looked up): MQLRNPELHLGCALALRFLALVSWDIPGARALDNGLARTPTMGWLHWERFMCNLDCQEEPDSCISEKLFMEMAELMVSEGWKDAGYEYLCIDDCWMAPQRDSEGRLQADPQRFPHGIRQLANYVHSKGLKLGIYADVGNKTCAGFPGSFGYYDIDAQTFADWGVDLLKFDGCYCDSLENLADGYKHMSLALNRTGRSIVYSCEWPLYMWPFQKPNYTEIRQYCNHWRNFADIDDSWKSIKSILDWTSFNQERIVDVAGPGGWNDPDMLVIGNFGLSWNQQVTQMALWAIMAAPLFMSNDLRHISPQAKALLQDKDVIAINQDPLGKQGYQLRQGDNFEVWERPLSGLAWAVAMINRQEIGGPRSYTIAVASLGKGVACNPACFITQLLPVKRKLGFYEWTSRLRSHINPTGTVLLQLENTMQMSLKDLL

Compound	Potency [1]	Potency [2]	Potency [3]	Potency [4]	Potency [5]	activity change, negative = inhibition [6]	max response [6, 19] [%]	max response [6, 20] [%]	Potency [7]	Potency [8]	Potency [9]	Potency [10]	activity change, negative = inhibition [11]	activity change, negative = inhibition [12]	activity, negative = inhibition [13]	outcome [14]	Potency [15]	outcome [16]	outcome [17]	outcome [18]
CC(=O)ON(C(C)=O)S(=O)(=O)c1ccc(Cl)cc1	inactive	> 46 µM (inactive)	> 46 µM (inactive)	inactive	inactive	-5.19% (inactive)	-20.7	-23.7	inactive	inactive	inactive	inactive								
CC(N)=NCCCC[C@H](N)C(=O)O	inactive and 39.8 µM (active)	> 46 µM (inactive)	> 46 µM (inactive)	inactive	inactive	-4.89% (inactive)	-8.18	-10.8	inactive	inactive	inactive	inactive	-1.14% (inactive)	-3.86% (inactive)	-14% (inactive)	inactive	inactive	inactive	inactive	inactive
NCCC(=O)O	inactive	> 46 µM (inactive)	> 46 µM (inactive)	inactive		-2.51% (inactive)	-17.6	-21.9	inactive	inactive	inactive	inactive								
